In the supplement of paper PMC10849652:
Of roughly 8,800 targets only a part is listed; those with a hit were picked by preference. About 0.5% of all pairs of compound and target were hits.

Experiments:
Assay in all cases: log2 fold change, soluble protein after heating vs DMSO (PISA); higher = thermal stabilisation; K562 lysate, 10 uM; active = over 0.2 and 3.5 SD of the protein, either way, in both replicates (recomputed)
[1] = compound: C1=CC=C(C=C1)[C@H](COC2=CC3=C(C=C2)NC(=O)N3)NC(=O)C4=CC=CN(C4=O)CC5=CC(=C(C=C5)F)F
Summary of the method: (§1)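 K562 pellets were dounce-homogenised in PBS pH 7.4 with 1 mM MgCl2, and the crude extract at 1 mg/mL protein was treated with 10 μM compound for 30 min. Aliquots were heated for 3 min across 48°C-58°C, pooled, and brought to 0.5% NP-40 at 4°C; soluble protein was the supernatant after 21,000xg for 90 min. Soluble protein was quantified by TMTpro 16plex LC-MS/MS with channel sums equalised, and reported as log2 fold change in thermal stability against DMSO controls, with values from duplicates.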

[2] = compound: CC1=C(SC2=C1C(=N[C@H](C3=NN=C(N32)C)CC(=O)N)C4=CC=C(C=C4)Cl)C
Summary of the method: as §1

[3] = compound: CC1=C2C(=CC=C1)N=C(N(C2=O)C3=CC=CC=C3C)CN4C=NC5=C(N=CN=C54)N
Summary of the method: as §1

[4] = compound: Cc1sc2c(c1C)C(c1ccc(Cl)cc1)=N[C@@H](CC(=O)OC(C)(C)C)c1nnc(C)n1-2
Summary of the method: as §1

[5] = compound: c1ccc([C@@H]2C[C@H]2NC2CCNCC2)cc1
Summary of the method: as §1

Measured: log2 fold change

TNIK (UniProt C9J338)
inactive: [1] -0.028 | [2] 0.067 | [3] 0.135 | [4] -0.225 | [5] -0.375

TROAP (UniProt Q12815)
inactive: [1] -0.008 | [2] 0.12 | [3] 0.024 | [4] 0.057 | [5] 0.096

UFSP2 (UniProt Q9NUQ7)
inactive: [1] 0.059 | [2] 0 | [3] 0.057 | [4] -0.04 | [5] 0.022

TBL3 (UniProt Q12788)
inactive: [1] 0.024 | [2] 0.003 | [3] -0.014 | [4] -0.014 | [5] 0.014

UBR4 (UniProt Q5T4S7)
Chain of UniProt Q5T4S7 (Q5T4S7 whole entry, looked up): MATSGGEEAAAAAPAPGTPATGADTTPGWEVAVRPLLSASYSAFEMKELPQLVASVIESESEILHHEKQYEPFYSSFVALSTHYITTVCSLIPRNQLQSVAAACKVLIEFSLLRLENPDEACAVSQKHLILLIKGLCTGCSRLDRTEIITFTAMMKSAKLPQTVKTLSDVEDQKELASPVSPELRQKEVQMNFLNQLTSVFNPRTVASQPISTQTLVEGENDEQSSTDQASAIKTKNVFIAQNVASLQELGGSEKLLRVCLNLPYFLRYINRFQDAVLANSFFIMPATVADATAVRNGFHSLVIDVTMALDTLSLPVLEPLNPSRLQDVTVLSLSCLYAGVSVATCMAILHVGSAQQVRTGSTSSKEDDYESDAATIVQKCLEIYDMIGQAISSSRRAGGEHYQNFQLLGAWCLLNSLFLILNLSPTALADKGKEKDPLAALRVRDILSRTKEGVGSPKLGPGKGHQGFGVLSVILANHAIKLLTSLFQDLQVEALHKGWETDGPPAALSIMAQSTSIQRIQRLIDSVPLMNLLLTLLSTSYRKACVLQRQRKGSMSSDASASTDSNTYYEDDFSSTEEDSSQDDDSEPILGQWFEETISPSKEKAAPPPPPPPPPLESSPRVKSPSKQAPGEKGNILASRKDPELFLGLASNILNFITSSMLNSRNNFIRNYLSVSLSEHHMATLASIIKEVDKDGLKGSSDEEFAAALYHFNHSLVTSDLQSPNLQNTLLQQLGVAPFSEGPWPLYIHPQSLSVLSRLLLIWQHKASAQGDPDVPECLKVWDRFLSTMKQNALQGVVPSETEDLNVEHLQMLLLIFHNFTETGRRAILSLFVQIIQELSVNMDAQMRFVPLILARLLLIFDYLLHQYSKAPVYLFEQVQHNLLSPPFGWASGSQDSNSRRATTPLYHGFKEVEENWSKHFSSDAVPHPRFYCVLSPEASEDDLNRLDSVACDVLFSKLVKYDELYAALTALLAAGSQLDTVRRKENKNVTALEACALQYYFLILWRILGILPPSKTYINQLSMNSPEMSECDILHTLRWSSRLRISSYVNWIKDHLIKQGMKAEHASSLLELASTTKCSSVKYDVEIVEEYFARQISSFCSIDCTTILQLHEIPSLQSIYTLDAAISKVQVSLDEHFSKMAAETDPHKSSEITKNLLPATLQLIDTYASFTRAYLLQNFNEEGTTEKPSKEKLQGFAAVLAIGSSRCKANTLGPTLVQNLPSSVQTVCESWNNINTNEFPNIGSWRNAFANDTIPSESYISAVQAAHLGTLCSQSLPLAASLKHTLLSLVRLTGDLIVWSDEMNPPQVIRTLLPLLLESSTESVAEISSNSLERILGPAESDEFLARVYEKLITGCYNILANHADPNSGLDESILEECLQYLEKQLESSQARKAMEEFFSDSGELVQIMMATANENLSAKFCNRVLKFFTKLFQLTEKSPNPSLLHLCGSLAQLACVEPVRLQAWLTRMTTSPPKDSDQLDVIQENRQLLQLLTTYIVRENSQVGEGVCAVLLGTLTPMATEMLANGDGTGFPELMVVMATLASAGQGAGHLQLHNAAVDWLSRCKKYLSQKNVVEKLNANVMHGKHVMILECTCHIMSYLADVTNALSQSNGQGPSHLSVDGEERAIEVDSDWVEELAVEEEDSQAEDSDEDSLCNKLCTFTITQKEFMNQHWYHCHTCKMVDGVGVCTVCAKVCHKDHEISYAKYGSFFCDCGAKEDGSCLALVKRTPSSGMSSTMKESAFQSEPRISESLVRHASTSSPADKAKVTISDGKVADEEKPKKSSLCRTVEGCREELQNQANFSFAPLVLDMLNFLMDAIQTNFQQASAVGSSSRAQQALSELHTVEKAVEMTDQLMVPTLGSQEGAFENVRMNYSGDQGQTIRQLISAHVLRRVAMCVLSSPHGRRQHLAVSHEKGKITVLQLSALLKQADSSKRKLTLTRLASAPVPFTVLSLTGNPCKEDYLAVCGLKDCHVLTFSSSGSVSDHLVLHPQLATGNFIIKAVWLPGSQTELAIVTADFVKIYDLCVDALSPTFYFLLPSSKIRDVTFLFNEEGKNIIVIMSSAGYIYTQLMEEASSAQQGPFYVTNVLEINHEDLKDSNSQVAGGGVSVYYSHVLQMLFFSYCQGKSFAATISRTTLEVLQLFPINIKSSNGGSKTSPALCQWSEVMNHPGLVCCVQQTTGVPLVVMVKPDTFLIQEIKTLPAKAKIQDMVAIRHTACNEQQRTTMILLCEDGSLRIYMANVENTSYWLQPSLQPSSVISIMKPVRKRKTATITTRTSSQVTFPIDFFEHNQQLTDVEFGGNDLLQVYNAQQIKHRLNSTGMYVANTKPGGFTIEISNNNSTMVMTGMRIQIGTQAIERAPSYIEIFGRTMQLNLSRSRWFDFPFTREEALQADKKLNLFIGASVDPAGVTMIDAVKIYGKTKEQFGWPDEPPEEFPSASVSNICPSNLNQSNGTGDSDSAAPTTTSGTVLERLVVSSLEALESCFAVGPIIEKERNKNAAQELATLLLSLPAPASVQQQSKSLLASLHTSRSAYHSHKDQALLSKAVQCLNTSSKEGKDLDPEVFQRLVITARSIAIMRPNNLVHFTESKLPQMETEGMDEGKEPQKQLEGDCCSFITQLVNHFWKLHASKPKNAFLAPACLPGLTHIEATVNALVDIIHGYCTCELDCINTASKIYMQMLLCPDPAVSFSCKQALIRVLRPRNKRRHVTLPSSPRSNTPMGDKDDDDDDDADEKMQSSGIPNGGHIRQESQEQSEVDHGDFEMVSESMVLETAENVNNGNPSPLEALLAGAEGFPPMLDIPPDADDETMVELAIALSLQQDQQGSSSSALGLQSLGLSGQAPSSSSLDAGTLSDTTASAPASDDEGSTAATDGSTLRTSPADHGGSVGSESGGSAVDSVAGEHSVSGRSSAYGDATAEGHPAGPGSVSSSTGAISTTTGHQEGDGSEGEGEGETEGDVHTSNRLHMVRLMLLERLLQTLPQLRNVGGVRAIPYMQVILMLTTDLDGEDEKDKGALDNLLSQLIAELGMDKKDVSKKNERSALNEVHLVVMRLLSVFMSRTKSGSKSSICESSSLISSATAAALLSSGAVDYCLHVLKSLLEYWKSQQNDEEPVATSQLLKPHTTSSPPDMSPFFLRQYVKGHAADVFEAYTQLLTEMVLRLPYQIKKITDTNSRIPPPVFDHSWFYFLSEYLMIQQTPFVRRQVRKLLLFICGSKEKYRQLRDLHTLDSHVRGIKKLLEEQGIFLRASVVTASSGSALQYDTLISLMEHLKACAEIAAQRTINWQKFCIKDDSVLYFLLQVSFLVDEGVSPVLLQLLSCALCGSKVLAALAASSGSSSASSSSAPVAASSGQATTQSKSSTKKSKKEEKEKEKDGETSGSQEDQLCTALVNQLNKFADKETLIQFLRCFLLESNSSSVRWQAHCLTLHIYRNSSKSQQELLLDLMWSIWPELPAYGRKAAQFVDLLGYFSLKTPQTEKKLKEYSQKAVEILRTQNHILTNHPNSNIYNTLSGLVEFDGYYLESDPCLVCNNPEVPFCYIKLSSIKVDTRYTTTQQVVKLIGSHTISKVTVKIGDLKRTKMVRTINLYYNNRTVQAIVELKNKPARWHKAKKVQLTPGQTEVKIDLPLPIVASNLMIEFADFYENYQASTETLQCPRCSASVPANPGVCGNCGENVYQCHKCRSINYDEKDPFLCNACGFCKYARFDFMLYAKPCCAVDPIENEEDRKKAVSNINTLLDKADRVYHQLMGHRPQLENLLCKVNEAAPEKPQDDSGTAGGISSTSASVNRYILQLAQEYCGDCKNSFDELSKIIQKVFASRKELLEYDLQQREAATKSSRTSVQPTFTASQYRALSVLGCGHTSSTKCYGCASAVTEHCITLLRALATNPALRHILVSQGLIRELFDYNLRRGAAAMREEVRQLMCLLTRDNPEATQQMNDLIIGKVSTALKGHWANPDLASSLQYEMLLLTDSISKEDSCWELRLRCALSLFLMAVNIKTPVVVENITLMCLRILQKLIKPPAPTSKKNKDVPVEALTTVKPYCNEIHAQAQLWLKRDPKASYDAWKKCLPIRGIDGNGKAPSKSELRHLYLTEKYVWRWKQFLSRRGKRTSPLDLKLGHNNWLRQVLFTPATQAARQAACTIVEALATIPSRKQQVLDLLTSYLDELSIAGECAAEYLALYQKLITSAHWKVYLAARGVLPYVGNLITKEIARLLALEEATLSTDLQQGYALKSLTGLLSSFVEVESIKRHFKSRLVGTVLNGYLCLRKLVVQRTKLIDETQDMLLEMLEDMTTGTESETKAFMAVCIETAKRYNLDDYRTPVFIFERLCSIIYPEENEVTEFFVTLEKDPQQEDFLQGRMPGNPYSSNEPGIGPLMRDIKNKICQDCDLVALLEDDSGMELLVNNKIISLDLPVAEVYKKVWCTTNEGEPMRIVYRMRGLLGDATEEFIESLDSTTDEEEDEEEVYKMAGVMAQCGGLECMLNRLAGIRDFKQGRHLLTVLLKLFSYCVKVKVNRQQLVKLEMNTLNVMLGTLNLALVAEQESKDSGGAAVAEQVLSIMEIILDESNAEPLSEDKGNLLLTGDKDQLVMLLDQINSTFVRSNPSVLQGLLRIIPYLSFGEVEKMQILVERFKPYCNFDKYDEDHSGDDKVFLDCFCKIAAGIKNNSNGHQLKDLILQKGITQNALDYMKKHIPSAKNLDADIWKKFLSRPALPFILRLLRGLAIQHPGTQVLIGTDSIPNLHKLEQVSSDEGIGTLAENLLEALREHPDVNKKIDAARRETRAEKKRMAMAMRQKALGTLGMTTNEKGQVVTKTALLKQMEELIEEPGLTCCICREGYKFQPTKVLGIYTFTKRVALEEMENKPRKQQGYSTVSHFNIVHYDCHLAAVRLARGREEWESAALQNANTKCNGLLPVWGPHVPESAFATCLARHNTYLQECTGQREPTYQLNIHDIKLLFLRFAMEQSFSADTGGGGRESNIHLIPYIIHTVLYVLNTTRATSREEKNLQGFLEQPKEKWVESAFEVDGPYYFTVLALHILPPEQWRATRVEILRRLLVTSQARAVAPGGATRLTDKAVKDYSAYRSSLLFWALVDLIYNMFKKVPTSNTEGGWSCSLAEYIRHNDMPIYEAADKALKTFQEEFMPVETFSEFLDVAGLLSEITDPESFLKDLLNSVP
inactive: [1] -0.012 | [2] -0.008 | [3] 0.012 | [4] 0.012 | [5] -0.003

TPM3 (UniProt P06753)
inactive: [1] -0.018 | [2] 0.008 | [3] -0.018 | [4] 0.015 | [5] 0.057

TUBB1 (UniProt Q9H4B7)
inactive: [1] -0.005 | [2] 0.019 | [3] 0.008 | [4] 0.063 | [5] 0.087

UBE4A isoform 2 (UniProt Q14139)
inactive: [1] -0.016 | [2] -0.041 | [3] 0.003 | [4] 0.043 | [5] 0.051

TMEM70 (UniProt Q9BUB7)
inactive: [1] -0.029 | [2] 0.045 | [3] 0.021 | [4] 0.013 | [5] -0.083

TRIM33 isoform 2 (UniProt Q9UPN9)
inactive: [1] 0.003 | [2] 0.009 | [3] 0.022 | [4] 0.011 | [5] 0.005

TMPO isoform 2 (UniProt P42167)
inactive: [1] 0.11 | [2] 0.088 | [3] 0.033 | [4] -0.069

TTC38 (UniProt Q5R3I4)
inactive: [1] -0.001 | [2] 0 | [3] 0.05 | [4] 0.003 | [5] 0.126

TOE1 (UniProt Q96GM8)
inactive: [1] 0.063 | [2] -0.01 | [3] 0.03 | [4] 0.032 | [5] 0.01

UCHL5 (UniProt Q5LJA9)
inactive: [1] 0.002 | [2] -0.059 | [3] -0.022 | [4] -0.251 | [5] 0.133

UBE3C (UniProt Q15386)
inactive: [1] -0.027 | [2] -0.04 | [3] 0.127 | [4] 0.066 | [5] 0.039

TTC5 (UniProt Q8N0Z6)
inactive: [1] -0.022 | [2] 0.009 | [3] 0.035 | [4] 0.039 | [5] 0.002

TYMS (UniProt P04818)
inactive: [1] -0.005 | [2] 0.02 | [3] -0.005 | [4] 0.012 | [5] 0.014

THADA (UniProt Q6YHU6)
inactive: [1] -0.028 | [2] -0.016 | [3] 0.069 | [4] 0.007 | [5] 0.028

TCF3 (UniProt P15923)
inactive: [1] -0.029 | [2] 0.006 | [3] -0.004 | [4] -0.032 | [5] -0.08

TRIM56 (UniProt Q9BRZ2)
inactive: [1] -0.057 | [2] -0.009 | [3] 0.076 | [4] 0.003 | [5] 0.099

UGDH (UniProt O60701)
inactive: [1] 0.003 | [2] 0.001 | [3] -0.004 | [4] -0.056 | [5] 0.026

UBAP2L isoform 1 (UniProt Q14157)
inactive: [1] -0.101 | [2] -0.087

TRAPPC6A isoform 2 (UniProt O75865)
inactive: [1] 0.025 | [2] 0.046 | [3] -0.043 | [4] -0.003 | [5] 0.014

TMEM14C (UniProt Q9P0S9)
inactive: [1] -0.131 | [2] -0.031 | [3] 0.14 | [4] -0.015

TRAF2 isoform 2 (UniProt Q12933)
inactive: [1] -0.006 | [2] 0.005 | [3] -0.005 | [4] -0.002 | [5] -0.015
